Experimental data as given in PubChem BioAssay AID1471 (National Center for Advancing Translational Sciences (NCATS), 2008).
The campaign covered roughly 230,000 compounds. About 310 (0.13%) were called active. Entries that show only a call come without a potency. Inconclusive results (about 2%) are left out. Calls come from the whole dose curve; as a rule, active = well fitted activation curve with a large enough effect; inconclusive = small, poorly fitted or top-dose-only effect; inactive = no such curve, though single readings can be large or run the other way. Only a selection was taken, and actives are over-represented in it overall.

Experiment: qHTS Multiplex Assay to Identify Dual Action Probes in a Cell Model of Huntington: Cytoprotection (ATP); note: nearly all actives have a fitted effect of over 45% in size;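 for cytoprotection (ATP increase): toxic huntingtin expression switched on by the ecdysone agonist tebufenozide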
Conditions: PC12 HTT-Q103 induced, ATP luminescence, 40 h; series mostly up to 56.4 µM
Procedure, shortened: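 Huntington model: PC12 line, ecdysone-inducible HTTQ103 exon1–GFP, tebufenozide 100 nM. Test articles in a dose series. Endpoint luminescence from cellular ATP.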
Potency is the fitted concentration of half-maximal effect.

Row | SMILES | cytoprotection (ATP increase) | Potency
1 | Cc1ccc(-c2ncc(Cl)cc2-c2ccc(S(C)(=O)=O)cc2)cn1 | inactive | 
2 | CC(=O)N(CC(O)CO)c1c(I)c(C(=O)NCC(O)CO)c(I)c(C(=O)NCC(O)CO)c1I (centres undefined) | inactive | 
3 | O=C(Nc1cccc(C(F)(F)F)c1)c1cc(Br)cc(Br)c1O | inactive | 
4 | CC(=O)Oc1ccccc1C1=NN(C(C)=O)C(c2ccccc2)C1 (centres undefined) | inactive | 
5 | COc1ccc(-c2[nH]nc(-c3ccccc3)c2-c2nc3ccccc3[nH]2)cc1 | inactive | 
6 | CC[C@H](C)[C@@H](NC(=O)O[C@@H]1C(=O)c2cc(OC)ccc2O[C@H]1c1cccc(OC)c1)C(=O)OC | inactive | 
7 | CCOC(=O)c1c(NC(=O)CSc2nnc(CNc3ccc(C)cc3C)o2)sc(C)c1C | 33% [at 10 µM] (inactive) | 
8 | CCCCS(=O)(=O)N1C2=NC(C(=O)OC)=C(C(=O)OC)[C@@H]3N(Cc4ccccc4)c4ccccc4[C@]23C[C@H]1C(=O)OC | 21.8% [at 10 µM] (inactive) | 
9 | COC(=O)c1cc(C(=O)OCC(=O)Nc2cc(C)on2)cc([N+](=O)[O-])c1 | -6.88% [at 10 µM] (inactive) | 
10 | COc1cccc(-c2cc(=O)c3cc(NC(=O)c4ccc(C)cc4)ccc3[nH]2)c1 | inactive | 
11 | COc1ccc(CC(N)C(=O)NC2C(O)[C@H](n3cnc4c(N(C)C)ncnc43)O[C@@H]2CO)cc1 (some centres undefined) | inactive | 
12 | CCCN(CCc1ccccc1)C1CCc2c(O)cccc2C1 (centres undefined) | inactive | 
13 | N#C/C(=C\C1=C(N2CCOCC2)C(=C\c2ccccc2)/CC1)C(=O)Nc1ccccc1F | 6.74% [at 10 µM] (inactive) | 
14 | O=C1/C(=C/c2cccs2)SC(=S)N1C1CCS(=O)(=O)C1 (centres undefined) | -20.7% [at 10 µM] (inactive) | 
15 | C=C1c2cccc(OC)c2O[C@H](C(=O)OCC)[C@@H]1CCCCCC | inactive | 
16 | Cc1cc2oc(=O)cc(-c3ccccc3)c2c(C)c1/C=C/c1ccc(F)cc1 | inactive | 
17 | COC(=O)CC1c2ccccc2C(Cc2ccc(OC)cc2)=C(C)N1C(=O)OC (centres undefined) | -4.91% [at 10 µM] (inactive) | 
18 | COc1cc(OC)c2c(c1)OC(=O)CC2c1cc(OC)c(OC)c(OC)c1 (centres undefined) | inactive | 
19 | COc1ccc(-c2nc3c(c4c2C[C@H](c2ccccc2)OC4)CN(C(=O)C2CC2)CC3)c(C)c1 | 6.89% [at 10 µM] (inactive) | 
20 | C#CCCOC(=O)N1C2=NC(C(=O)OC)=C(C(=O)OC)[C@@H]3N(C)c4ccc(OC)cc4[C@]23C[C@H]1C(=O)OC | -19.2% [at 10 µM] (inactive) | 
21 | CCCCCCCC/C=C\CCCCCCCC(=O)NCC(=O)O | inactive | 

Row | SMILES | cytoprotection (ATP increase) | Potency
22 | COc1ccccc1CN(C)c1nnnn1-c1ccccc1 | inactive | 
23 | COc1ccc(C(C)=O)cc1CN1C(=O)NC2(CCCCC2C)C1=O (centres undefined) | inactive | 
24 | COCCCNC(=O)Cn1cc(/C=C(\C#N)C(=O)N2CCN(c3ccccc3)CC2)c2ccccc21 | 1.65% [at 10 µM] (inactive) | 
25 | COCCNc1nc2nonc2nc1N(C)Cc1ccc(C)cc1 | -6.59% [at 10 µM] (inactive) | 
26 | COc1ccc(/C=C2\NC(=O)[C@@H]3Cc4ccccc4CN3C2=O)cc1 | inactive | 
27 | C/C=C1\C2C=C(C)CC1(N)c1ccc(=O)[nH]c1C2 (centres undefined) | inactive | 
28 | NC(=O)c1sc(-c2ccsc2)cc1N | inactive | 
29 | CCCCC/C=C\CC1OC1CCCCCCCC(=O)O (centres undefined) | inactive | 
30 | CC(C)C1=CC2=CC[C@H]3[C@](C)(C(=O)O)CCC[C@]3(C)C2CC1 (some centres undefined) | inactive | 
31 | C=CC1=C2C=C(C3CC3)N(C(CO)CO)C=C2C(=O)C(C)(OC(=O)c2ccco2)C1=O (centres undefined) | -26.7% [at 10 µM] (inactive) | 
32 | C=CCC1CCC(=O)N2CCCC12 (centres undefined) | inactive | 
33 | COC(=O)C1=C(C(=O)OC)[C@@H]2Nc3ccccc3[C@@]23C[C@@H](C(=O)OC)N(S(=O)(=O)c2ccc([N+](=O)[O-])cc2)C3=N1 | 9.32% [at 10 µM] (inactive) | 
34 | COc1ccc(-c2nc3c(c4c2C[C@H](c2ccccc2)OC4)CN(C(=O)c2cccnc2)CC3)c(C)c1 | 27.4% [at 10 µM] (inactive) | 
35 | COC(=O)c1cc(NC(=O)CN2CCN(C(C)=O)CC2)cc(C(=O)OC)c1 | inactive | 
36 | CCCCC/C=C\C/C=C\C/C=C\CCCCCCC(N)=O | inactive | 
37 | CCC(C)[C@@H](N)C(=O)O (some centres undefined) | inactive | 
38 | Clc1ccc(C(Cn2ccnc2)OCc2ccsc2Cl)c(Cl)c1 (centres undefined) | inactive | 
39 | Cc1ccc(S(=O)(=O)N2CCC(=O)N([C@H](COCc3ccccc3)Cc3ccccc3)CC2)cc1 | inactive | 
40 | COc1ccc(N=Nc2ccc(O)c(P(=O)(c3ccccc3)c3ccccc3)c2)cc1 | 13.4% [at 10 µM] (inactive) | 
41 | O=C(N/N=C/c1cccc2cccnc12)[C@H]1C[C@@H]1c1ccccc1 | 23.6% [at 10 µM] (inactive) | 
42 | O=C(O)CCC(=O)O | inactive | 

Row | SMILES | cytoprotection (ATP increase) | Potency
43 | COC(=O)CCCC1=CC2=CC(=O)C(C)(OC(=O)c3cccs3)C(=O)C2=CN1c1ccc(CO)cc1 (centres undefined) | -11% [at 10 µM] (inactive) | 
44 | CSc1ncccc1C(=O)N1CCCC(CCC(=O)NCc2ccccc2F)C1 (centres undefined) | 4.93% [at 10 µM] (inactive) | 
45 | COC(=O)C/C=C/[C@@H](C)[C@H](NC(=O)OCC(Cl)(Cl)Cl)c1ccccc1 | inactive | 
46 | CNC(=O)C1(C)C=CC2(CCCCC2)N1C(C)=O (centres undefined) | inactive | 
47 | COCCNc1nc(-c2ccccc2)nc2c1oc1ccccc12 | 13.7% [at 10 µM] (inactive) | 
48 | CC(C)[C@@H]1NC(=O)[C@H](Cc2ccccc2)NC(=O)[C@@H](CC(=O)O)NC(=O)CNC(=O)[C@H](CCCNC(=N)N)NC1=O | inactive | 
49 | CC(N)(C(=O)O)c1ccc(-c2nn[nH]n2)cc1 (centres undefined) | inactive | 
50 | COC(=O)C(C(=O)OC)C1c2ccccc2C=C(C2CC2)N1C(=O)OC (centres undefined) | inactive | 
51 | c1ccc(CSc2ncnc3c2sc2nc(N4CCOCC4)c4c(c23)CCCC4)cc1 | inactive | 
52 | CCN1C(=O)N[C@@H](c2ccccc2)[C@H](C(C)=O)[C@H]1C | -16.1% [at 10 µM] (inactive) | 
53 | Nc1nc(CC(=O)CSc2ccc(Cl)cc2)nc(Nc2ccc(F)cc2)n1 | -29.1% [at 10 µM] (inactive) | 
54 | COC(=O)c1c(CCl)noc1C(=O)NC(C)C | inactive | 
55 | NC(=O)C1CCN(C(=O)c2ccc(-c3ccccc3)cc2)CC1 | inactive | 
56 | CCOC(=O)CCNC(=O)N1CCCC(C(=O)c2ccccc2SC)C1 (centres undefined) | 2.06% [at 10 µM] (inactive) | 
57 | COc1cc2c(cc1OC)CC(=O)N(CCCN(C)C[C@H]1Cc3cc(OC)c(OC)cc31)CC2 | inactive | 
58 | O=c1c(O)c(Br)ccc2c(Br)c(O)c(O)c(O)c12 | inactive | 
59 | COc1cccc([C@@H]2Oc3ccc(Br)cc3C(=O)[C@H]2OC(=O)NCc2ccc3c(c2)OCO3)c1 | inactive | 
60 | COc1ccc(NC(=S)NC2CCS(=O)(=O)C2)cc1 (centres undefined) | 2.72% [at 0.074 µM] (inactive) | 
61 | C=CC1(C)CC(=O)C2(O)C(C)(O1)C(OC(C)=O)C(O)C1C(C)(C)CCC(O)C12C (centres undefined) | inactive | 
62 | CCCCCCCC1=Cc2ccc(F)cc2C(C(C(=O)OC)C(=O)OC)N1C(=O)OC (centres undefined) | inactive | 
63 | COc1ccccc1N1CCN(C(=O)CN(Cc2ccc(Cl)cc2)S(C)(=O)=O)CC1 | inactive | 

Row | SMILES | cytoprotection (ATP increase) | Potency
64 | C/C=C(\C)C(=O)O[C@H]1CC(C)=C2C(=O)C=C(C)C2[C@@H]2OC(=O)[C@@](C)(OC(=O)C=C(C)C)C21 (some centres undefined) | inactive | 
65 | CC1=C2[C@@H](O)[C@H]([C@@H](C)C(=O)NCCC(C)C)CC[C@@]2(C)C=CC1=O | inactive | 
66 | Cc1ccc(-c2cccc([C@H]3[C@@H]4C=CC[C@@H](C)[C@@H]4C(=O)N3Cc3ccccc3)c2)cc1 | inactive | 
67 | CC(=O)CC(c1ccccc1)C1C(=O)Oc2ccccc2C1=O (centres undefined) | inactive | 
68 | C=CC(C1=CC(=O)C=CC1=O)c1ccc(O)cc1 (centres undefined) | inactive | 
69 | O=C1C=C(c2ccccc2)CCC1 | inactive | 
70 | COC(=O)C1=C(C(=O)OC)[C@@H]2N(Cc3ccccc3)c3ccccc3[C@@]23C[C@@H](C(=O)OC)N(S(=O)(=O)c2ccc(C(F)(F)F)cc2)C3=N1 | 23.4% [at 10 µM] (inactive) | 
71 | CCCCC/C=C\C/C=C\C/C=C\CCCCC(=O)NCC(=O)O | inactive | 
72 | CCN1C(=O)N[C@@H](c2ccccc2)C(C(=O)OC)=C1C | -11.9% [at 10 µM] (inactive) | 
73 | CC(Nc1oc(-c2ccccc2)nc1-c1ccccc1)c1ccccc1 (centres undefined) | inactive | 
74 | CC(=O)N1CCN(CC(=O)Nc2ccc(SC(F)F)cc2)CC1 |  | 5.62 µM (active)
75 | Nc1ccc(N=Nc2ccccc2Cl)c(N)n1 | 7.07% [at 10 µM] (inactive) | 
76 | COc1cccc([C@@H]2Oc3ccc(Br)cc3C(=O)[C@H]2OC(=O)NCCc2ccc(OC)c(OC)c2)c1 | inactive | 
77 | CN(C)Cc1ccccc1C1(O)c2ccccc2CSc2ccccc21 (centres undefined) | inactive | 
78 | COCCN(C(=O)c1ccccc1F)c1c(N)n(Cc2ccccc2)c(=O)[nH]c1=O | inactive | 
79 | O=C1OCCN1C(=O)[C@H]1[C@H](c2ccc(F)cc2)C(c2ccccc2)=NN1c1ccc(Br)cc1 | inactive | 
80 | CC1(OC(=O)C2CCCC2)C(=O)C=C2C=C(c3ccc(C#N)cc3)OC=C2C1=O (centres undefined) | inactive | 
81 | S=C(NCCCc1cnc[nH]1)NCCCN(Cc1ccc(Cl)c(Cl)c1)c1ccc(Br)cn1 | inactive | 
82 | CCCCC/C=C\C/C=C\CCCCCCCCCC(=O)NCC(=O)O | inactive | 
83 | COc1cccc(CC(=O)N2CCc3nc(COc4ccccc4)c4c(c3C2)CO[C@@H](C)C4)c1 | 16.2% [at 10 µM] (inactive) | 
84 | COc1ccc(-c2nc3c(c4c2C[C@H](c2ccccc2)OC4)CN(C(=O)c2ccco2)CC3)c(C)c1 | -10% [at 10 µM] (inactive) | 
